High-throughput results deposited in PubChem by National Center for Advancing Translational Sciences (NCATS).
Cruzain noTriton – cruzain (T. cruzi) inhibition without detergent. purified cruzain, Z-FR-AMC fluorescence, no detergent. 200,000 tested, 2.3% active. P25779. Potency, µM, for inactives: max response, negative = inhibition, most hits filed as inhibitors. AID 1476;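 also: plate controls were enzyme without inhibitor for no effect and buffer without enzyme for full effect; nearly all actives have a fitted effect of over 40% in size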
Target sequence (P25779 123-467 limits assumed): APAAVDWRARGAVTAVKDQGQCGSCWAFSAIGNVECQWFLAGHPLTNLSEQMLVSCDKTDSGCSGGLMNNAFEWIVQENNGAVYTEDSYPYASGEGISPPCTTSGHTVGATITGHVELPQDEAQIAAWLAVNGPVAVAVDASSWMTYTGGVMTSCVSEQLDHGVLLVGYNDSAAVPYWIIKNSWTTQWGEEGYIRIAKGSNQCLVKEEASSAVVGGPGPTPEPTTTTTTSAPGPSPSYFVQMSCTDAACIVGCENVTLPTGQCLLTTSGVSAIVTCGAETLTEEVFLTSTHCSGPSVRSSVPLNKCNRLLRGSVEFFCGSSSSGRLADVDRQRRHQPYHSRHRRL
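Detergent-free condition (0.00005% Triton X-100) in acetate buffer pH 5.5 with DTT. 1.5 nM enzyme and compound were pre-mixed 15 min, then 2 uM Z-FR-AMC substrate added; reaction progress from fluorescence change between first and third reads (60 s).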
Cruzain Triton – inhibitors of Trypanosoma cruzi cruzain with detergent. P25779. purified cruzain, Z-FR-AMC fluorescence, 0.01% Triton. Potency, µM, for the others: max response, negative = inhibition, most hits filed as inhibitors. 200,000 tested, 0.43% active. AID 1478;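 also: plate controls were neutral wells for no effect and buffer without enzyme for full effect; nearly all actives have a fitted effect of over 40% in size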
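Compounds were screened in titration against cruzain (1.5 nM) with 0.01% Triton X-100 to counter colloidal aggregation. Activity was the AMC fluorescence increase over 60 s after adding 2 uM Z-FR-AMC at pH 5.5.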
Numbers without * were called inactive; ? = inconclusive. Most compounds without a hit are left out; they make up all but 2.6% or so of the library. Calls follow the shape of the dose curve; as a rule, active = well fitted curve in the direction sought with a large enough effect; inconclusive = small, poorly fitted or top-dose-only effect, or another doubt; inactive = no such curve, though single readings can be large; an effect the other way counts as inactive or inconclusive. Potency is read from the fitted curve at half-maximal effect.

SMILES	Cruzain noTriton	Cruzain Triton
Cc1ccccc1CN1C(=O)c2ccccc2Sc2ccc(C(=O)NCc3cccs3)cc21	?	0%
CCCCC/C=C\C/C=C\CCCCCCCC(=O)NCCc1ccc(O)c(O)c1	-4%	-1%
COc1ccc(-c2nnc(SCC(=O)Nc3cc(F)ccc3C)o2)cc1	2%	4%
Cc1cccc(OC(C)C(=O)Nc2ncn[nH]2)c1 (configuration not stated)	-5%	-1%
CC1Cc2ccccc2N1c1nc(C2CC2)nc2c1nnn2Cc1ccccc1 (configuration not stated)	20µM*	-17%
Cc1ccc2oc(-c3cccc(NC(=S)NC(=O)c4cccs4)c3)nc2c1	?	0%
CCCCc1nc(N)c(C#N)c(-c2ccco2)c1CCC	20µM*	25µM*
Cc1cc(C)cc(NC(=O)c2ccc3oc(=O)c(S(=O)(=O)c4ccc(F)cc4)cc3c2)c1	-4%	1%
Cc1ccc(S(=O)(=O)NCCSc2nnnn2-c2ccc(Cl)c(C(=O)O)c2)cc1	-13%	-2%
COc1ccc(NC(=O)CC2C(=O)N(c3ccccc3)C(=O)N2CCc2sccc2C)cc1 (configuration not stated)	-3%	-2%
O=C(Nc1nnc(CSCc2ccccc2F)s1)c1cccc([N+](=O)[O-])c1	?	-7%
O=C1C(CCC(O)c2ccc(F)cc2)C(c2ccc(O)cc2)N1c1ccc(F)cc1 (configuration not stated)	1%	-3%
COc1cc2c(cc1NC(=O)CN1CCN(S(=O)(=O)c3ccc(C)cc3)CC1)oc1ccccc12	7.9µM*	0%
Cc1ccc2c(CC(=O)Nc3ccc(S(=O)(=O)N4CCCCC4C)cc3)coc2c1 (configuration not stated)	25µM*	-6%
Fc1ccccc1/C=N/NC(=S)Nc1ccc(Cl)cc1Cl	10µM*	1%
CCN(C#N)c1nc(NC(C)C)nc(NC(C)C)n1	7%	0%
O=C(Nc1ccc2c(c1)Cc1ccccc1-2)[C@@H]1[C@H](C(=O)O)[C@]2(Cl)C(Cl)=C(Cl)[C@@]1(Cl)C2(Cl)Cl	26%	3%
CCc1ccc(C(=O)c2c(N)c(-c3nc(-c4ccc5c(c4)OCO5)cs3)c3ccccn23)cc1	2.5µM*	-2%
O=C1C(C=NCc2ccncc2)=C(O)c2ccccc21	1%	-3%
O=C(COc1ccc2ccccc2c1)NCCNC(=O)COc1ccc2ccccc2c1	25µM*	7%
CSc1nncc(/C(C)=N\Nc2cccc(C)c2)n1	13µM*	2%
CCc1sc(Nc2cccc(Cl)c2)nc1-c1cc2cccc(OC)c2oc1=O	?	0%
CCCOc1ccc(/C=N/Nc2cccc([N+](=O)[O-])c2)c(O)c1	?	-5%
O=C(NCCc1c[nH]c2ccccc12)Nc1ccccc1C(F)(F)F	21%	-10%
COc1ccc(C)cc1N(C(=O)c1ccccc1F)c1nc2ccccc2s1	1.6µM*	-5%
SMILES	Cruzain noTriton	Cruzain Triton
Cc1cccc(OCc2nnc(NC(=O)c3cccs3)s2)c1	13µM*	3%
Cc1ccc(-c2csc(NC(=S)NC(=O)/C=C/c3ccco3)n2)cc1	?	1%
CCCCCn1c(CCNC(=O)CCC)nc2ccccc21	-5%	-21%
Cc1noc(C)c1S(=O)(=O)N(CC(=O)NCc1ccccc1Cl)c1ccc(C(C)C)cc1	-4%	-8%
O=C(OCc1nc2ccccc2s1)c1cccs1	-4%	0%
Cc1nn2c(N)c(C#N)cnc2c1-c1ccccc1	10%	-5%
COc1cccc(/C(O)=C/c2nc3ccc(C(=O)NCCc4ccc(Cl)cc4)cc3[nH]c2=O)c1	25µM*	-7%
O=C(Cn1nnc(-c2ccccc2)n1)NCc1ccco1	-1%	1%
O=c1c(-c2ccccc2)nc2cnc(Nc3ccccc3)nc2n1Cc1cccs1	-10%	-2%
C[C@@H]1CC2C3CCC4=CC(=O)C=CC4(C)[C@@]3(F)[C@@H](O)CC2(C)[C@@]1(O)C(=O)CO (some centres not stated)	3%	0%
Cc1nc2cc(-c3ccc(Cl)cc3)nn2c(C)c1CCC(=O)N1CCN(c2ccccc2)CC1	-3%	3%
Cc1ccc(C)c(Cn2cc(CCC(=O)NC3CCCCC3)c3ccccc32)c1	1%	0%
CC1=NN(c2ccc(S(=O)(=O)O)cc2)C(=O)/C1=C\c1ccc(Cl)cc1	0%	5%
Cc1cc(F)ccc1S(=O)(=O)Nc1ccccc1C(=O)Nc1ccccc1-c1nc2ccccc2[nH]1	-28%	-1%
Cc1c(C)n(Cc2ccccc2)c2ccc(C(=O)N3CCN(c4ccc(F)cc4)CC3)cc12	32µM*	-1%
CN1CCN(c2ncc3ncc(=O)n(C[C@H]4CCCO4)c3n2)CC1	20µM*	?
CCCCNc1sc(S(=O)(=O)CC)nc1S(=O)(=O)c1ccc(C)cc1	10%	-7%
COc1cc(/C=N/Nc2nc(C)cc(C)n2)ccc1OC(=O)c1ccco1	6%	-6%
O=C(Nc1ccc(Cl)c(Cl)c1)Nc1nnc(CC2=CCCCC2)s1	25µM*	-1%
Cc1ccc(Cl)cc1N1CCN(S(=O)(=O)c2cccc(S(=O)(=O)N3CCCC3)c2)CC1	?	3%
O=S(=O)(c1ccc(F)cc1)c1nc(-c2ccco2)oc1Nc1ccc(F)cc1	?	-7%
Cc1ccc(-c2c(C)n3c4c(=O)n(C)c(=O)n(C)c4nc3n2-c2cccc(O)c2)cc1	-5%	0%
O=c1oc2ccccc2cc1-c1csc(Nc2nc3ccc(F)cc3s2)n1	6%	-6%
CCOC(=O)CC1C(=O)NCCN1C(=O)c1cc2c(=O)n3ccccc3nc2s1 (configuration not stated)	0%	22µM*
Cc1cc(O)c(C(c2ccc(Cl)cc2)N2CCN(c3ccccc3)CC2)c(=O)n1Cc1ccco1 (configuration not stated)	?	1%
SMILES	Cruzain noTriton	Cruzain Triton
Cc1cc([N+](=O)[O-])ccc1NC(c1nnc(-c2ccccc2)o1)c1ccccc1F (configuration not stated)	-5%	-2%
Cc1ccc2cc(C#N)c(SCC(=O)NCc3ccco3)nc2c1	?	-6%
COc1ccccc1CCNS(=O)(=O)c1ccc(N2CCCCS2(=O)=O)cc1	2%	-3%
CCCNc1cc(C)c(C#N)c2nc3ccccc3n12	13%	4%
COc1ccc(CNc2oc(-c3ccc(COc4ccccc4C)o3)nc2C#N)cc1	-23%	-1%
CSc1nncc(/C(C)=N\Nc2ccccc2)n1	6%	6%
Cc1cccc(NC(=O)CNc2cc(C)ccc2C)c1	20µM*	-5%
Cc1ccc(-c2nc3cc(C(C)C)ccc3o2)cc1NC(=O)c1cc2ccccc2o1	?	-1%
Cc1cc(-c2csc(NC(=O)c3ccc(C#N)cc3)n2)c(C)n1Cc1ccco1	7.9µM*	-3%
O=C(CSc1oc(-c2ccccc2)nc1S(=O)(=O)c1ccc(Cl)cc1)Nc1ccc(F)cc1	6%	-5%
CSCC[C@H](C=O)NC(=O)[C@H](CC(C)C)NC(=O)[C@H](CC(C)C)NC(C)=O	0.0025µM*	0.0028µM*
CCCCOc1ccc(/C=C/C(=O)Nc2ccc(C(N)=O)cc2)cc1	16µM*	-3%
COc1ccc(S(=O)(=O)N=C2C=C(C)C(=O)C(C)=C2)cc1	13µM*	-3%
